Calls of active or inactive are those of the source. Rule for the calls: active = hit-call score of the fitted dose curve at least 0.9, where 1 is the maximum; inactive = score below 0.9.
Tests used:
Details in all cases: mRNA level, 48 h; actives raise or lower the signal
[1] = read-out: 3-Hydroxy-3-Methylglutaryl-CoA Synthase 2 (HMGCS2), HMGCS2 (gene 3158); experiment: LTEA_HepaRG_HMGCS2: Life Technologies and Expression Analysis (LTEA) Assay for 3-Hydroxy-3-Methylglutaryl-CoA Synthase 2 (HMGCS2) using HepaRG (AID 2283504)
Summary of the method: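 Readout is HMGCS2 transcript by qRT-PCR, housekeeping-normalised (ACTB/GAPDH/POLR2A) and fitted bidirectionally against 0.5% DMSO. Differentiated HepaRG cells received chemicals 48 h, duplicate wells, eight half-log concentrations topping at 100 uM.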

HGF (gene 3082) = experiment: LTEA_HepaRG_HGF: Life Technologies and Expression Analysis (LTEA) Assay for Hepatocyte Growth Facto (HGF) using HepaRG (AID 2283505)
Summary of the method: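 HGF transcript was quantified by TaqMan qRT-PCR against three housekeeping genes after 48 h treatment of HepaRG cells. Exposure ran in duplicate over eight half-log steps topping at 100 uM in 0.5% DMSO vehicle.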

[2] = read-out: Insulin Like Growth Factor 1 (IGF1), IGF1 (gene 3479); experiment: LTEA_HepaRG_IGF1: Life Technologies and Expression Analysis (LTEA) Assay for Insulin Like Growth Factor 1 (IGF1) using HepaRG (AID 2283506)
Summary of the method: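 Endpoint: IGF1 mRNA change by qRT-PCR, housekeeping-normalized, fitted bidirectionally relative to 0.5% DMSO vehicle. Human HepaRG cells were treated 48 h in serum-free induction medium, eight half-log concentrations topping at 100 uM.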

[3] = read-out: Intercellular Adhesion Molecule 1 (ICAM1), ICAM1 (gene 3383); experiment: LTEA_HepaRG_ICAM1: Life Technologies and Expression Analysis (LTEA) Assay for Intercellular Adhesion Molecule 1 (ICAM1) using HepaRG (AID 2283507)
Summary of the method: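 ICAM1 transcript levels measured by qRT-PCR, normalized to three housekeeping genes (ACTB, GAPDH, POLR2A), after 48 h chemical exposure of HepaRG cells. Duplicate eight-point half-log series from 100 uM in 0.5% DMSO; gain or loss fitted against vehicle.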

[4] = read-out: Insulin-like growth factor-binding protein 1 (IGFBP1), IGFBP1 (gene 3484); experiment: LTEA_HepaRG_IGFBP1: Life Technologies and Expression Analysis (LTEA) Assay for Insulin-like growth factor-binding protein 1 (IGFBP1) using HepaRG (AID 2283508)
Summary of the method: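 Read-out is qRT-PCR transcript level normalized to three housekeeping genes, fitted in both directions against 0.5% DMSO. Differentiated HepaRG cells received eight half-log concentrations (top 100 uM) in duplicate for 48 h in serum-free induction medium.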

[5] = read-out: Interleukin 6 (IL6), IL6 (gene 3569); experiment: LTEA_HepaRG_IL6: Life Technologies and Expression Analysis (LTEA) Assay for Interleukin 6 (IL6) using HepaRG (AID 2283509)
Summary of the method: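 qRT-PCR read-out of IL6 transcript, normalized to three housekeeping genes, after 48 h chemical exposure of HepaRG cells; 8-point half-log series, top 100 uM, 0.5% DMSO vehicle. Bidirectional curve fitting against DMSO baseline.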

[6] = read-out: Interleukin 6 Receptor (IL6R), IL6R (gene 3570); experiment: LTEA_HepaRG_IL6R: Life Technologies and Expression Analysis (LTEA) Assay for Interleukin 6 Receptor (IL6R) using HepaRG (AID 2283510);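 for AC50: differentiated human HepaRG liver cells in serum-free induction medium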
Summary of the method: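 In this HepaRG screen, test chemicals act on cells for 48 h at up to 100 uM (eight half-log points, duplicate wells). IL6R expression is quantified by qRT-PCR after normalization to ACTB, GAPDH and POLR2A, with DMSO as baseline.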

[7] = read-out: Potassium channel subfamily K member 1 (KCNK1), KCNK1 (gene 3775); experiment: LTEA_HepaRG_KCNK1: Life Technologies and Expression Analysis (LTEA) Assay for Potassium channel subfamily K member 1 (KCNK1) using HepaRG (AID 2283511)
Summary of the method: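 HepaRG, 48 h exposure, 8-pt half-log series top 100 uM, 0.5% DMSO vehicle, duplicates. Readout: KCNK1 transcript by qRT-PCR (Fluidigm array), housekeeping-normalized; bidirectional curve fit relative to DMSO baseline.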

[8] = read-out: Keratin 19 (KRT19), KRT19 (gene 3880); experiment: LTEA_HepaRG_KRT19: Life Technologies and Expression Analysis (LTEA) Assay for Keratin 19 (KRT19) using HepaRG (AID 2283512)
Summary of the method: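 KRT19 transcript measured by TaqMan qRT-PCR, referenced to three housekeeping genes, after HepaRG cells received test chemicals for 48 h. Eight half-log concentrations, top 100 uM, 0.5% DMSO vehicle; increases and decreases both fitted.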

[9] = read-out: JUN Transcription Factor, JUN (gene 3725); experiment: LTEA_HepaRG_JUN: Life Technologies and Expression Analysis (LTEA) Assay for JUN Transcription Factor using HepaRG (AID 2283513)
Summary of the method: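 Gene-expression endpoint: JUN mRNA (qRT-PCR, normalized to three reference genes) in HepaRG cultures treated 48 h with chemicals, duplicate wells, 100 uM maximum with half-log dilutions; bidirectional fitting relative to 0.5% DMSO.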

Measured: AC50

CO[C@@H]1COCC[C@@H]1N[C@@H]1CC[C@@](C(=O)N2CCc3ncc(C(F)(F)F)cc3C2)(C(C)C)C1
inactive: [1] | HGF (gene 3082) | [2] | [3] | [4] | [5] | [6] | [7] | [8]

O=NO
inactive: [1] | HGF (gene 3082) | [2] | [3] | [4] | [5] | [6] | [7] | [8]

O=C1c2c(O)cccc2Cc2cccc(O)c21
inactive: [1] | HGF (gene 3082) | [2] | [3] | [4] | [5] | [6] | [7] | [8]

S=c1[nH]c2ccccc2s1
inactive: [1] | HGF (gene 3082) | [2] | [3] | [4] | [5] | [6] | [7] | [8]

CC(C)(O)c1ccc(CNC(=O)c2cccnc2Oc2ccc(F)cc2)cc1
inactive: [1] | HGF (gene 3082) | [3] | [4] | [5] | [6] | [7] | [8] | [9]
active: [2] 50 µM

C=CCc1ccc(OC)c(OC)c1
inactive: [1] | HGF (gene 3082) | [2] | [3] | [4] | [5] | [6] | [7] | [8]

O=C(O)CN(CC(=O)O)CC(=O)O
inactive: [1] | HGF (gene 3082) | [2] | [3] | [4] | [5] | [6] | [7] | [8]

O=C1CCCCC1
inactive: [1] | HGF (gene 3082) | [2] | [3] | [4] | [5] | [6] | [7] | [8]

CC(C)OC(=O)C(C)(C)Oc1ccc(C(=O)c2ccc(Cl)cc2)cc1
inactive: HGF (gene 3082) | [2] | [3] | [4] | [5] | [6] | [7] | [8]
active: [1] 4.29 µM

O=C(NS(=O)(=O)/C=C/c1cccs1)c1ccc(F)cc1Br
inactive: HGF (gene 3082) | [3] | [4] | [5] | [6] | [7] | [8]
active: [1] 71 µM | [2] 31.1 µM

CN(C)C(=O)NC1(c2ccccc2)CCN(CCC[C@]2(c3ccc(Cl)c(Cl)c3)CCCN(C(=O)c3ccccc3)C2)CC1
active: HGF (gene 3082) 22.5 µM | [2] 16.4 µM | [3] 20.1 µM | [4] 18.2 µM | [5] 22.7 µM | [6] 17.2 µM | [7] 16.1 µM | [8] 20.7 µM
inactive: [1]

Cn1cnc2c1c(=O)[nH]c(=O)n2C
inactive: [1] | HGF (gene 3082) | [2] | [3] | [4] | [5] | [6] | [7] | [8]

Oc1ccccc1O
inactive: [1] | HGF (gene 3082) | [2] | [3] | [4] | [5] | [6] | [7] | [8]

Cc1cc(Cc2ccc(N)c(C)c2)ccc1N
inactive: [1] | HGF (gene 3082) | [2] | [3] | [4] | [5] | [6] | [7] | [8]

CS(=O)(=O)c1ccc([C@@H](C[C@H]2CCC(=O)C2)C(=O)Nc2cnccn2)cc1Cl
inactive: [1] | [5] | [8]
active: HGF (gene 3082) 1.71 µM | [2] 1.24 µM | [3] 1.48 µM | [4] 2.29 µM | [6] 16.8 µM | [7] 1.4 µM

CC(=O)O[C@]1(C(C)=O)CC[C@H]2[C@@H]3C=C(Cl)C4=CC(=O)[C@@H]5C[C@@H]5[C@]4(C)[C@H]3CC[C@@]21C
inactive: HGF (gene 3082) | [3] | [5] | [6] | [7]
active: [1] 67.1 µM | [2] 50 µM | [4] 50 µM | [8] 17.9 µM

C/C=C/C=C/C(=O)O
inactive: [1] | HGF (gene 3082) | [2] | [3] | [4] | [5] | [6] | [7] | [8]

CC(=O)OC1CC(C)OC(C)O1 (configuration not stated)
inactive: [1] | HGF (gene 3082) | [2] | [3] | [4] | [5] | [6] | [7] | [8] | [9]

NC1CCCCC1
inactive: [1] | HGF (gene 3082) | [2] | [3] | [4] | [5] | [6] | [7] | [8]

O=C1O[C@H]([C@H](O)CO)C(O)=C1O
inactive: [1] | HGF (gene 3082) | [2] | [3] | [4] | [5] | [6] | [7] | [8]

CCCC[C@H]1CN(CC2CCOCC2)C(=O)OC12CCN(C1(C)CCN(C(=O)c3c(C)ncnc3C)CC1)CC2
inactive: [1] | HGF (gene 3082) | [2] | [3] | [4] | [5] | [6] | [7] | [8] | [9]

C=CCCCCCCCCCCCC
inactive: [1] | HGF (gene 3082) | [2] | [3] | [4] | [5] | [6] | [7] | [8]

O=Cc1ccccc1C=O
inactive: [1] | HGF (gene 3082) | [2] | [3] | [4] | [5] | [6] | [7] | [8]

CCCCCCCCCCCCCCCCO
inactive: [1] | HGF (gene 3082) | [2] | [3] | [4] | [5] | [7] | [8] | [9]
active: [6] 50 µM

CCCCC(CC)COC(=O)CCCCCCCC(=O)OCC(CC)CCCC (configuration not stated)
inactive: [1] | HGF (gene 3082) | [2] | [3] | [4] | [5] | [6] | [7] | [8]

Cc1c(C)c2c(c(C)c1O)CCC(C)(COc1ccc(CC3SC(=O)NC3=O)cc1)O2 (configuration not stated)
inactive: [1] | HGF (gene 3082) | [3] | [7] | [8]
active: [2] 68.5 µM | [4] 50 µM | [5] 88.2 µM | [6] 92.9 µM

Cc1cc(SC2=C(O)C[C@@](CCc3ccc(N)cc3)(C(C)C)OC2=O)c(C(C)(C)C)cc1CO
active: [1] 16.8 µM | [2] 4.02 µM
inactive: HGF (gene 3082) | [3] | [4] | [5] | [6] | [7] | [8] | [9]

CC(C)c1cccc(C(C)C)c1
inactive: [1] | HGF (gene 3082) | [2] | [3] | [4] | [5] | [6] | [7] | [8]

CCCCCCC(CCCCCCCCCCC(=O)OCC(COC(C)=O)OC(C)=O)OC(C)=O (configuration not stated)
inactive: [1] | HGF (gene 3082) | [2] | [3] | [4] | [5] | [6] | [7] | [8] | [9]

— PubChem BioAssay (EPA / NIEHS)
